# Laboratory results taken from the supplement of paper PMC8728848.
# This is one part of a sample in which the strongest signals are shown more often than they occur.
# B1: NK2 (Sus scrofa) (peptide)
# chain: KILRGVCKKIMRTFLRRISKDILTGKK
# Tests used:
# Test in all cases: glycan array binding signal (z-score within array); higher = stronger binding
# Details in all cases: glycan notation: IUPAC condensed, linker removed
# [1] = molecular target: Fuc(a1-2)Gal(b1-3)GalNAc(b1-3)Gal
# In short: (§1)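 From the Consortium for Functional Glycomics database, 3228 arrays were curated, keeping only those whose protein sequence was available. Binding is given as a within-array Z-score averaged across arrays sharing a protein sequence and across linkers. Negative Z-scores can be read as non-binding.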
# [2] = molecular target: Fuc(a1-2)Gal(b1-3)[Fuc(a1-4)]GlcNAc
# In short: as §1
# [3] = molecular target: Fuc(a1-2)Gal6S(b1-3)GlcNAc6S
# In short: as §1
# [4] = molecular target: Fuc(a1-2)Gal6S(b1-4)Glc6S
# In short: as §1
# [5] = molecular target: Fuc(a1-2)[Gal(a1-3)]Gal(b1-3)GlcNAc(b1-2)Man(a1-3)[Fuc(a1-2)[Gal(a1-3)]Gal(b1-3)GlcNAc(b1-2)Man(a1-6)]Man(b1-4)GlcNAc(b1-4)[Fuc(a1-6)]GlcNAc
# In short: as §1
# [6] = molecular target: Fuc(a1-2)[Gal(a1-3)]Gal(b1-4)GlcNAc(b1-6)GalNAc
# In short: as §1
# [7] = molecular target: Fuc(a1-2)[GalNAc(a1-3)]Gal(b1-4)GlcNAc(b1-6)GalNAc
# In short: as §1
# [8] = molecular target: Fuc(a1-2)[GalNAc(b1-3)]Gal
# In short: as §1
# [9] = molecular target: Fuc(a1-3)[Gal3S(b1-4)]GlcNAc
# In short: as §1
# [10] = molecular target: Fuc(a1-3)[Gal3S(b1-4)]GlcNAc6S
# In short: as §1
# [11] = molecular target: Fuc(a1-3)[GalNAc(b1-4)]GlcNAc
# In short: as §1
# [12] = molecular target: Gal(a1-3)Fuc(a1-2)Gal(b1-4)GlcNAc(b1-3)[Gal(a1-3)Fuc(a1-2)Gal(b1-4)GlcNAc(b1-6)]GalNAc
# In short: as §1
# [13] = molecular target: Gal(a1-3)Gal(b1-4)GlcNAc(b1-3)GalNAc
# In short: as §1
# [14] = molecular target: Gal(a1-4)Gal(b1-4)GlcNAc(b1-3)Gal(b1-4)Glc
# In short: as §1
# [15] = molecular target: Gal(b1-3)GlcNAc(b1-3)GalNAc
# In short: as §1
# [16] = molecular target: Gal(b1-3)[Fuc(a1-4)]GlcNAc(b1-2)Man(a1-3)[Gal(b1-3)[Fuc(a1-4)]GlcNAc(b1-2)Man(a1-6)]Man(b1-4)GlcNAc(b1-4)[Fuc(a1-6)]GlcNAc
# In short: as §1
# [17] = molecular target: Gal(b1-4)GlcNAc(b1-3)Gal(b1-4)GlcNAc(b1-3)Gal(b1-4)GlcNAc(b1-2)Man(a1-3)[Gal(b1-4)GlcNAc(b1-3)Gal(b1-4)GlcNAc(b1-3)Gal(b1-4)GlcNAc(b1-2)Man(a1-6)]Man(b1-4)GlcNAc(b1-4)[Fuc(a1-6)]GlcNAc
# In short: as §1
# [18] = molecular target: Gal(b1-4)GlcNAc(b1-3)Gal(b1-4)GlcNAc(b1-6)[Gal(b1-3)]GalNAc
# In short: as §1
# [19] = molecular target: Gal3S(b1-4)Glc6S
# In short: as §1
# [20] = molecular target: Gal3S(b1-4)GlcNAc6S
# In short: as §1
# [21] = molecular target: Gal3S4S(b1-4)GlcNAc
# In short: as §1
# [22] = molecular target: Gal3S6S(b1-4)GlcNAc
# In short: as §1
# [23] = molecular target: Gal3S6S(b1-4)GlcNAc6S
# In short: as §1
# [24] = molecular target: Gal4S6S(b1-4)GlcNAc
# In short: as §1
# [25] = molecular target: Gal6S(b1-3)GlcNAc6S
# In short: as §1
# [26] = molecular target: Gal6S(b1-4)GlcNAc6S
# In short: as §1
# [27] = molecular target: GalNAc(a1-3)GalNAc(b1-3)Gal(a1-4)Gal(b1-4)Glc
# In short: as §1
# [28] = molecular target: GalNAc(b1-3)Gal(a1-6)Gal(b1-4)Glc
# In short: as §1
# [29] = molecular target: GalNAc(b1-4)GlcNAc
# In short: as §1
# [30] = molecular target: Glc(a1-4)Glc(a1-4)Glc(a1-4)Glc
# In short: as §1
# [31] = molecular target: GlcNAc(a1-6)Gal(b1-4)GlcNAc
# In short: as §1
# [32] = molecular target: GlcNAc(b1-2)Gal(b1-3)GalNAc
# In short: as §1
# [33] = molecular target: GlcNAc(b1-2)Man(a1-3)[GlcNAc(b1-4)][GlcNAc(b1-2)Man(a1-6)]Man(b1-4)GlcNAc(b1-4)[Fuc(a1-6)]GlcNAc
# In short: as §1
# [34] = molecular target: GlcNAc(b1-3)Gal(b1-4)GlcNAc(b1-6)[GlcNAc(b1-3)Gal(b1-3)]GalNAc
# In short: as §1
# [35] = molecular target: GlcNAc(b1-4)Gal(b1-4)GlcNAc
# In short: as §1
# [36] = molecular target: GlcNAc(b1-4)GlcNAc(b1-4)GlcNAc(b1-4)GlcNAc(b1-4)GlcNAc
# In short: as §1
# [37] = molecular target: GlcNAc6S(b1-3)Gal(b1-4)GlcNAc
# In short: as §1
# [38] = molecular target: Kdn(a2-3)Gal(b1-4)Glc
# In short: as §1
# [39] = molecular target: Neu5Ac(a2-3)Gal(b1-4)GlcNAc(b1-2)Man(a1-3)[GlcNAc(b1-2)Man(b1-4)GlcNAc(b1-2)Man(a1-6)]Man(b1-4)GlcNAc(b1-4)GlcNAc
# In short: as §1
# [40] = molecular target: Neu5Ac(a2-3)Gal(b1-4)GlcNAc(b1-3)Gal(b1-4)GlcNAc(b1-3)GalNAc
# In short: as §1
# [41] = molecular target: Neu5Ac(a2-3)Gal(b1-4)GlcNAc(b1-6)GalNAc
# In short: as §1
# [42] = molecular target: Neu5Ac(a2-3)Gal(b1-4)[Fuc(a1-3)]GlcNAc(b1-3)Gal
# In short: as §1
# [43] = molecular target: Neu5Ac(a2-3)[Neu5Ac(a2-6)]GalNAc
# In short: as §1
# [44] = molecular target: Neu5Ac(a2-6)Gal
# In short: as §1
# [45] = molecular target: Neu5Ac(a2-6)Gal(b1-4)GlcNAc(b1-2)Man(a1-6)[GlcNAc(b1-2)Man(a1-3)]Man(b1-4)GlcNAc(b1-4)GlcNAc
# In short: as §1
# [46] = molecular target: Neu5Ac(a2-6)Gal(b1-4)GlcNAc(b1-2)Man(a1-6)[Man(a1-3)]Man(b1-4)GlcNAc(b1-4)GlcNAc
# In short: as §1
# [47] = molecular target: Neu5Ac(a2-6)Gal(b1-4)GlcNAc(b1-3)Gal(b1-4)GlcNAc(b1-3)[Neu5Ac(a2-6)Gal(b1-4)GlcNAc(b1-3)Gal(b1-4)GlcNAc(b1-6)]GalNAc
# In short: as §1
# [48] = molecular target: Neu5Ac(a2-6)Gal(b1-4)GlcNAc(b1-6)[Gal(b1-3)GlcNAc(b1-3)]Gal(b1-4)Glc
# In short: as §1
# [49] = molecular target: Neu5Ac(a2-6)Gal(b1-4)GlcNAc(b1-6)[Gal(b1-3)]GalNAc
# In short: as §1
# [50] = molecular target: Neu5Ac(a2-6)GlcNAc(b1-4)GlcNAc
# In short: as §1
# [51] = molecular target: Neu5Ac(a2-8)Neu5Ac(a2-3)Gal(b1-4)Glc
# In short: as §1
# [52] = molecular target: Neu5Gc(a2-3)Gal(b1-3)GlcNAc
# In short: as §1
binder,measurement,setting,value
B1,glycan array binding signal (z-score),[1],0.02
same,glycan array binding signal (z-score),[2],-0.178
same,glycan array binding signal (z-score),[3],2.03
same,glycan array binding signal (z-score),[4],2.24
same,glycan array binding signal (z-score),[5],0.527
same,glycan array binding signal (z-score),[6],0.282
same,glycan array binding signal (z-score),[7],-1.05
same,glycan array binding signal (z-score),[8],-0.991
same,glycan array binding signal (z-score),[9],0.36
same,glycan array binding signal (z-score),[10],1.58
same,glycan array binding signal (z-score),[11],0.101
same,glycan array binding signal (z-score),[12],-0.533
same,glycan array binding signal (z-score),[13],0.826
same,glycan array binding signal (z-score),[14],0.785
same,glycan array binding signal (z-score),[15],-0.33
same,glycan array binding signal (z-score),[16],-0.004
same,glycan array binding signal (z-score),[17],0.462
same,glycan array binding signal (z-score),[18],2.04
same,glycan array binding signal (z-score),[19],1.67
same,glycan array binding signal (z-score),[20],4.29
same,glycan array binding signal (z-score),[21],2.81
same,glycan array binding signal (z-score),[22],2.92
same,glycan array binding signal (z-score),[23],3.98
same,glycan array binding signal (z-score),[24],2.26
same,glycan array binding signal (z-score),[25],3.16
same,glycan array binding signal (z-score),[26],2.85
same,glycan array binding signal (z-score),[27],-0.58
same,glycan array binding signal (z-score),[28],-0.616
same,glycan array binding signal (z-score),[29],-0.865
same,glycan array binding signal (z-score),[30],0.05
same,glycan array binding signal (z-score),[31],-1.07
same,glycan array binding signal (z-score),[32],-0.471
same,glycan array binding signal (z-score),[33],-1.11
same,glycan array binding signal (z-score),[34],0.144
same,glycan array binding signal (z-score),[35],0.592
same,glycan array binding signal (z-score),[36],0.06
same,glycan array binding signal (z-score),[37],-0.015
same,glycan array binding signal (z-score),[38],0.105
same,glycan array binding signal (z-score),[39],-0.411
same,glycan array binding signal (z-score),[40],2.37
same,glycan array binding signal (z-score),[41],1.14
same,glycan array binding signal (z-score),[42],-0.39
same,glycan array binding signal (z-score),[43],0.24
same,glycan array binding signal (z-score),[44],-0.071
same,glycan array binding signal (z-score),[45],0.794
same,glycan array binding signal (z-score),[46],-0.656
same,glycan array binding signal (z-score),[47],0.794
same,glycan array binding signal (z-score),[48],-0.41
same,glycan array binding signal (z-score),[49],-1.1
same,glycan array binding signal (z-score),[50],-0.816
same,glycan array binding signal (z-score),[51],-0.889
same,glycan array binding signal (z-score),[52],-0.108
